Measurements taken from PubChem BioAssay (Tox21).
Inconclusive results are not listed. Where a call stands in place of a potency, no number is given. Calls of active or inactive are those of the source. The call rests on the fitted dose curve; in most records, active means well fitted inhibition curve with a large enough effect in the repeat runs; inconclusive means weak or mixed curves; inactive means no such curve, though single readings can be large or run the other way.

Each compound was assayed against Cytochrome P450 2C9 (Homo sapiens) (UniProt P11712) (assay: Cytochrome P450 Family 2 Subfamily C Member 9 (CYP2C9) small molecule antagonists: luciferase reporter qHTS assay (AID 1671198)). Conditions: P450-Glo CYP2C9 enzyme assay, luciferin luminescence; series mostly up to 53 µM.
In short: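 CYP2C9 activity was measured with a P450-Glo proluciferin substrate. Enzyme–substrate mix was held with compound for 10 min at room temperature, then NADPH regeneration solution was added for 1 h at 37C. Luciferin product was read as luminescence.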
Further: nearly all actives have a fitted effect of over 50% in size.
Potency means the concentration at half of the fitted maximal effect.

Sequence of Cytochrome P450 2C9 (Homo sapiens) (P11712 whole entry, looked up): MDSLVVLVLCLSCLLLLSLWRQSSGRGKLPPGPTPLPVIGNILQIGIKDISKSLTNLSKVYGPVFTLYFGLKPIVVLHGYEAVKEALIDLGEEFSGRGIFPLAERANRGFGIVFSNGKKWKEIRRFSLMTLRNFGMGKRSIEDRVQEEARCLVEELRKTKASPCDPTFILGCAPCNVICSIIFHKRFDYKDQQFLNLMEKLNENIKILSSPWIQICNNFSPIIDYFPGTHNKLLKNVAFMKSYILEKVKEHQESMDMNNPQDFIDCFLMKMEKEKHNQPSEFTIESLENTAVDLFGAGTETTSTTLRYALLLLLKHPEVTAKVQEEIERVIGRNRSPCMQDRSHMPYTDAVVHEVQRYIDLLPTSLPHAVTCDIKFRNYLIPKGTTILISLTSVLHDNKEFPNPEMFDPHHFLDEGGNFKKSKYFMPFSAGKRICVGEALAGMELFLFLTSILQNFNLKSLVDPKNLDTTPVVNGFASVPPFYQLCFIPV

| Compound | Potency |
| --- | --- |
| CCOC(=O)c1cc(=O)c2c(OCC(COc3cccc4oc(C(=O)OCC)cc(=O)c34)OC(=O)[C@@H](N)CCCCN)cccc2o1 | 15.5 µM (active) |
| CC/C=C\CCOC(=O)CCCCC | inactive |
| Cc1c(N)cccc1N | 64.7 µM (active) |
| CCOC(=O)C(Br)c1ccccc1 (centres undefined) | 79.6 µM (active) |
| CCCCN1C[C@H](O)[C@@H](O)[C@H](O)[C@H]1CO | inactive |
| CC(C)C(=O)OC/C=C/c1ccccc1 | 35.6 µM (active) |

These compounds were tested against Cytochrome P450 1A2 (Homo sapiens) (UniProt P05177) (assay: Cytochrome P450 Family 1 Subfamily A Member 2 (CYP1A2) small molecule antagonists: luciferase reporter qHTS assay (AID 1671199)). Conditions: P450-Glo CYP1A2 enzyme, luciferin luminescence, 1 h; series mostly up to 53 µM.
In short: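 Enzymatic CYP1A2 assay, human, luminescent: 10 min compound–enzyme–substrate preincubation, 1 h NADPH-dependent turnover, 20 min detection step, room temperature throughout. Reduced light indicates lower CYP1A2 activity.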

Sequence of Cytochrome P450 1A2 (Homo sapiens) (P05177 whole entry, looked up): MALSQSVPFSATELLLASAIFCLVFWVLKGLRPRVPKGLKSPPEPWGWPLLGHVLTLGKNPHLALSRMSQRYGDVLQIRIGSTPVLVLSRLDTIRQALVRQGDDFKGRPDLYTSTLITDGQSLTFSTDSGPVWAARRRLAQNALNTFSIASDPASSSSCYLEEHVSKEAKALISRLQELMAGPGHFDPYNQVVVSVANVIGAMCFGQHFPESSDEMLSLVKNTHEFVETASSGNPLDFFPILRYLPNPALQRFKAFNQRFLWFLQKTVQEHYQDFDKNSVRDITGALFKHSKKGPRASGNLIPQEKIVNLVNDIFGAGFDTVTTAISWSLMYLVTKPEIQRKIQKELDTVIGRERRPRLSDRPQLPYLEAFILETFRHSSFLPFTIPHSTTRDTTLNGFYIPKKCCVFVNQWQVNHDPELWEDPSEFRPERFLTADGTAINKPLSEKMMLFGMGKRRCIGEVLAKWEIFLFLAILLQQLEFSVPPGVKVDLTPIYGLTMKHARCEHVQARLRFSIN

| Compound | Potency |
| --- | --- |
| CCCCC(=O)O[C@]1(C(=O)CO)[C@H](C)C[C@H]2[C@@H]3CCC4=CC(=O)C=C[C@]4(C)[C@@]3(F)[C@@H](O)C[C@@]21C | inactive |
| CCCCNCCCC | inactive |
| FC(F)(F)c1ccccc1 | inactive |
| Nc1cccc(S(=O)(=O)O)c1 | inactive |
| CCC(=O)O[C@]1(C(=O)SCF)[C@H](C)C[C@H]2[C@@H]3C[C@H](F)C4=CC(=O)C=C[C@]4(C)[C@@]3(F)[C@@H](O)C[C@@]21C | inactive |
| O=C1C=CC(=O)O1 | inactive |
| C[C@]12CCC(=O)C=C1CC[C@@H]1[C@@H]2CC[C@@]2(C)[C@H]1CC[C@]2(O)C(=O)CO | inactive |
| CCOc1ccccc1N | 19.9 µM (active) |
| O=C1CCCCC1C1CCCCC1 (centres undefined) | inactive |
| COc1ccc(Nc2ccc(OC)cc2)cc1 | 18.2 µM (active) |
| Cc1c(N)cccc1N | 23 µM (active) |
| CC1=C(CC(=O)O)c2cc(F)ccc2/C1=C\c1ccc(S(C)(=O)=O)cc1 | 17.4 µM (active) |
| CCCCN1C[C@H](O)[C@@H](O)[C@H](O)[C@H]1CO | inactive |
